Results taken from PubChem BioAssay AID1159580 (chemical genetic matrix, 2015).
Where “and” joins values, the source holds several entries; their conditions need not be identical. Equal values may be shown once. In all, about 5,500 compounds went through this assay and about 2,000 (36%) were called active. Another 18% or so got no clear call; they are omitted. No stated cut-off is given here; in the data, active means normalized growth mostly below about 0.91 (no sharp cut-off); inconclusive means no clear call, values can overlap the other calls; inactive means mostly above about 0.92. Some of the results follow.

Experiment: chemical genetic growth profiling, strain panel (AID 1159580);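 further: tested at 20 µM; growth read once vehicle control cultures reached saturation at 30 °C; 1 = growth at the plate median or of vehicle wells; lower values mean less growth of the strain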
Details: S. cerevisiae deletion strains, growth OD

Measured: normalized growth

CC(C)=CC1C(CO)C1(C)C (centres undefined)
inactive: locus YAL021C, strain ccr4, hits give low values 1.01 | locus YAL026C, strain drs2, hits give low values 1.03 | locus YAL030W, strain snc1, hits give low values 1.02 | locus YBL061C, strain skt5, hits give low values 1.02 | locus YBR009C, strain hhf1, hits give low values 1.03 | locus YBR021W, strain FUR4, hits give low values 1.02 | locus YBR023C, strain chs3, hits give low values 1.02 | locus YBR171W, strain sec66, hits give low values 1.03 | locus YBR229C, strain ROT2, hits give low values 1.02 | locus YBR231C, strain swc5, hits give low values 1.02 | locus YBR279W, strain paf1, hits give low values 1.02 | locus YCL011C, strain gbp2, hits give low values 1.02 | locus YCL016C, strain dcc1, hits give low values 1.02 | locus YCL029C, strain bik1, hits give low values 0.994 | locus YCL061C, strain MRC1, hits give low values 1.01 | locus YCL069W, strain vba3, hits give low values 1.01 | locus YCR088W, strain abp1, hits give low values 1.02 | locus YDL005C, strain med2, hits give low values 1.03 | locus YDL035C, strain GPR1, hits give low values 1.03 | locus YDL040C, strain nat1, hits give low values 1.02 | locus YDL074C, strain BRE1, hits give low values 1.03 | locus YDL101C, strain DUN1, hits give low values 1.03 | locus YDL185W, strain tfp1, hits give low values 0.999 | locus YDL192W, strain arf1, hits give low values 1.01 | locus YDR001C, strain nth1, hits give low values 1.01 | locus YDR069C, strain doa4, hits give low values 1.04 | locus YDR101C, strain arx1, hits give low values 1 | locus YDR137W, strain rgp1, hits give low values 1.04 | locus YDR159W, strain sac3, hits give low values 1.03 | locus YDR162C, strain NBP2, hits give low values 1.03 | locus YDR195W, strain ref2 0.992 | locus YDR297W, strain sur2, hits give low values 1.03 | locus YDR318W, strain mcm21, hits give low values 0.995 | locus YDR334W, strain swr1, hits give low values 1.02 | locus YDR335W, strain msn5, hits give low values 1.02 | locus YDR388W, hits give low values 0.999 | locus YDR392W, strain spt3, hits give low values 0.981 | locus YDR502C, strain sam2, hits give low values 0.994 | locus YEL003W, strain gim4, hits give low values 1.02 | locus YEL037C, strain rad23, hits give low values 1.02 | locus YEL061C, strain CIN8 (second series), hits give low values 1.01 | locus YEL061C, strain CIN8, hits give low values 1.01 | locus YER015W, strain faa2, hits give low values 1.02 | locus YER016W, strain bim1, hits give low values 1.02 | locus YER110C, hits give low values 1.01 | locus YER111C, strain swi4, hits give low values 1.02 | locus YER155C, strain BEM2 (second series), hits give low values 1.04 | locus YER155C, strain BEM2, hits give low values 1.01 | locus YER167W, strain BCK2, hits give low values 1.02 | locus YFR010W, strain ubp6, hits give low values 1.03 | locus YGL078C, strain dbp3, hits give low values 1 | locus YGL086W, strain mad1, hits give low values 1.01 | locus YGL167C, strain pmr1, hits give low values 1.02 | locus YGL173C, strain kem1, hits give low values 1.02 | locus YGL227W, strain vid30, hits give low values 1.02 | locus YGL240W, strain doc1, hits give low values 1.04 | locus YGL248W, strain PDE1, hits give low values 1.03 | locus YGL253W, strain hxk2, hits give low values 1.02 | locus YGR078C, strain PAC10, hits give low values 1.04 | locus YGR135W, strain pre9, hits give low values 1.01 | locus YGR252W, strain gcn5, hits give low values 0.989 | locus YHR013C, strain ard1, hits give low values 1.04 | locus YHR027C, strain rpn1, hits give low values 1.02 | locus YHR030C, strain SLT2, hits give low values 1.02 and 0.985 | locus YHR079C, strain IRE1 (second series), hits give low values 1.01 | locus YHR079C, strain IRE1, hits give low values 0.994 | locus YHR094C, strain hxt1, hits give low values 0.984 | locus YHR129C, strain ARP1, hits give low values 1.02 | locus YHR142W, strain chs7, hits give low values 1.01 | locus YHR200W, strain rpn10, hits give low values 1 | locus YIL066C, strain RNR3, hits give low values 1.04 | locus YIL073C, strain SPO22, hits give low values 1.02 | locus YIL125W, strain kgd1, hits give low values 1.01 | locus YIR030C, strain dcg1, hits give low values 1 | locus YJL092W, strain hpr5, hits give low values 1.01 | locus YJL095W, strain BCK1 (second series), hits give low values 1.02 | locus YJL095W, strain BCK1, hits give low values 1.04 and 0.986 | locus YJL115W, strain asf1, hits give low values 1.02 | locus YJL129C, strain trk1, hits give low values 1.02 | locus YJL134W, strain LCB3, hits give low values 1.02 | locus YJL154C, strain vps35, hits give low values 1 | locus YJL164C, strain tpk1, hits give low values 1.02 | locus YJL166W, strain qcr8, hits give low values 1.02 | locus YJL168C, strain set2, hits give low values 0.997 | locus YJL187C, strain SWE1 (second series), hits give low values 1.04 | locus YJL187C, strain SWE1, hits give low values 1.02 | locus YJR043C, strain POL32, hits give low values 1.04 | locus YJR066W, strain TOR1, hits give low values 0.957 | locus YKL009W, strain mrt4, hits give low values 1 | locus YKL068W, hits give low values 1.01 | locus YKL085W, strain MDH1 (second series), hits give low values 0.998 | locus YKL085W, strain MDH1, hits give low values 0.998 | locus YKL160W, strain elf1, hits give low values 1.01 | locus YKL190W, strain CNB1, hits give low values 1.02 | locus YKR001C, strain vps1, hits give low values 1.01 | locus YKR026C, strain gcn3, hits give low values 0.994 | locus YKR091W, strain srl3, hits give low values 1.02 | locus YLL001W, strain dnm1, hits give low values 1.03 | locus YLL026W, hits give low values 1.02 | locus YLL041C, strain sdh2, hits give low values 1.01 | locus YLR027C, strain aat2, hits give low values 1.02 | locus YLR039C, strain RIC1, hits give low values 1.07 | locus YLR058C, strain SHM2, hits give low values 1.02 | locus YLR102C, strain apc9, hits give low values 0.989 | locus YLR113W, strain HOG1, hits give low values 0.976 | locus YLR221C, strain rsa3, hits give low values 1.02 | locus YLR258W, strain gsy2, hits give low values 1.03 | locus YLR262C, strain YPT6 (second series), hits give low values 1.02 | locus YLR262C, strain YPT6, hits give low values 1.07 | locus YLR268W, strain sec22, hits give low values 0.999 | locus YLR320W, strain mms22, hits give low values 1.04 | locus YLR330W, strain CHS5, hits give low values 1.02 | locus YLR342W, strain FKS1 (second series), hits give low values 1.02 | locus YLR342W, strain FKS1, hits give low values 1.03 | locus YLR357W, strain rsc2, hits give low values 1.04 | locus YLR370C, strain arc18, hits give low values 1.01 | locus YLR371W, strain rom2, hits give low values 1 | locus YLR384C, strain iki3, hits give low values 0.999 | locus YLR418C, strain cdc73, hits give low values 0.99 | locus YML016C, strain PPZ1, hits give low values 1.02 | locus YML032C, strain rad52, hits give low values 0.997 | locus YML120C, strain ndi1, hits give low values 1.02 | locus YML124C, strain tub3, hits give low values 1.01 | locus YMR058W, strain fet3, hits give low values 1.01 | locus YMR078C, strain ctf18, hits give low values 0.99 | locus YMR125W, strain sto1, hits give low values 1.03 | locus YMR129W, hits give low values 1.01 | locus YMR205C, strain PFK2, hits give low values 1.04 | locus YMR223W, strain ubp8, hits give low values 1.01 | locus YMR231W, strain pep5, hits give low values 1.02 | locus YMR263W, strain SAP30, hits give low values 1.03 | locus YMR307W, strain GAS1, hits give low values 1.11 | locus YNL067W, strain RPL9B, hits give low values 1.04 | locus YNL071W, strain lat1, hits give low values 1.02 | locus YNL153C, strain GIM3, hits give low values 1.04 | locus YNL183C, strain NPR1, hits give low values 0.955 | locus YNL209W, strain ssb2, hits give low values 1.03 | locus YNL233W, strain BNI4, hits give low values 1.03 | locus YNL248C, strain rpa49, hits give low values 1.02 | locus YNL250W, strain rad50, hits give low values 0.994 | locus YNL271C, strain bni1, hits give low values 1 | locus YNL298W, strain CLA4, hits give low values 0.998 | locus YNL307C, strain MCK1, hits give low values 1.01 | locus YNL322C, strain KRE1 (second series), hits give low values 1.02 | locus YNR049C, strain mso1, hits give low values 1.03 | locus YNR052C, strain pop2, hits give low values 0.995 | locus YOL012C, strain htz1 0.795 | locus YOL147C, strain pex11, hits give low values 0.993 | locus YOR001W, strain rrp6, hits give low values 1.01 | locus YOR061W, strain CKA2, hits give low values 1.02 | locus YOR069W, strain VPS5, hits give low values 1.02 | locus YOR070C, strain gyp1, hits give low values 1.02 | locus YOR080W, strain dia2, hits give low values 1.02 | locus YOR083W, strain WHI5, hits give low values 1.01 | locus YOR106W, strain vam3, hits give low values 1.02 | locus YOR136W, strain idh2, hits give low values 0.991 | locus YOR144C, strain elg1, hits give low values 0.991 | locus YOR184W, strain ser1, hits give low values 1.01 | locus YOR231W, strain MKK1, hits give low values 0.978 | locus YOR265W, strain rbl2, hits give low values 1.02 | locus YOR270C, strain vph1, hits give low values 1.03 | locus YOR290C, strain snf2, hits give low values 0.991 | locus YOR316C, strain cot1, hits give low values 0.991 | locus YPL051W, strain arl3, hits give low values 1.01 | locus YPL078C, strain atp4, hits give low values 1.01 | locus YPL106C, strain sse1, hits give low values 1.01 | locus YPL240C, strain hsp82, hits give low values 1.03 | locus YPL241C, strain CIN2, hits give low values 1.02 | locus YPL256C, strain CLN2, hits give low values 0.97 | locus YPR119W, strain clb2, hits give low values 0.989 | locus YPR141C, strain kar3, hits give low values 1 | locus YPR163C, strain tif3, hits give low values 0.99 | locus YPR167C, strain met16, hits give low values 1.01 | strain wtn01, hits give low values 0.99
